# According to PubChem BioAssay (NCATS):
# Values joined by “and” are separate entries in the source; they are usually repeats but may differ in a detail not shown here. Equal values may be shown once. Results filed as inconclusive are left out. A call without a number means that no potency is given here. Some structures have more than one record in an assay (separate samples or runs), and their calls can disagree. Active and inactive are the calls of the source. Unless noted, calls come from the whole dose curve; as a rule, active = well fitted curve in the direction sought with a large enough effect; inconclusive = small, poorly fitted or top-dose-only effect, or another doubt; inactive = no such curve, though single readings can be large; an effect the other way counts as inactive or inconclusive.
# Assays:
# [1] = biological target: Protein phosphatase 1D (Homo sapiens) (UniProt O15297); assay: Rhodamine-PBP qHTS Assay for Modulators of WT P53-Induced Phosphatase 1 (WIP1) (AID 1347425)
# Sequence of Protein phosphatase 1D (Homo sapiens) (O15297 whole entry, looked up): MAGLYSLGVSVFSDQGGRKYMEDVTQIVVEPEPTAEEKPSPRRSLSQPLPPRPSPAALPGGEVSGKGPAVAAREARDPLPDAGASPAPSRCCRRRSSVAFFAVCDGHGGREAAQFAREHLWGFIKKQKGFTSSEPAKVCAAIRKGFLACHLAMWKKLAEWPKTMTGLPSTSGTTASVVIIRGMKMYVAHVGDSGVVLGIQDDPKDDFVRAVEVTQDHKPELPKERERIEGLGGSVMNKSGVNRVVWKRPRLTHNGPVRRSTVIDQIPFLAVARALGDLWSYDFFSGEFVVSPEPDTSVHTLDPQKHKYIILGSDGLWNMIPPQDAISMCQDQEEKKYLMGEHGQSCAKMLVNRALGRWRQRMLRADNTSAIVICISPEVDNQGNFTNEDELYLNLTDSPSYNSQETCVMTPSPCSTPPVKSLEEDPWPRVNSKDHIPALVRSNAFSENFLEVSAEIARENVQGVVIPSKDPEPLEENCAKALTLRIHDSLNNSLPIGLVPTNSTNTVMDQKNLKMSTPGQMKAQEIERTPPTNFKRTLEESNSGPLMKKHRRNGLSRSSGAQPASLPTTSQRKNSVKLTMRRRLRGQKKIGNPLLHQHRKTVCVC
# Summary of the method: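 The read-out is the change in Rhodamine-PBP fluorescence (f1 - f0, ex 525/em 598 nm) as Pi is released, read each minute for 11 min. Final reaction: 5 nM WIP1, 10 uM phosphopeptide VEPPL-pS-QETFS, 10 uM Rh-PBP, 50 mM Tris-HCl pH 7.5, 30 mM MgCl2. Compound was preincubated with enzyme for 1 hour at room temperature.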
# [2] = Primary qHTS for inhibitors of La Crosse Virus (LACV) - induced cell death in SH-SY5Y cells (AID 1508616); note: potency is the fitted concentration of half-maximal effect
# Summary of the method: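 Cytopathicity rescue screen: compounds pinned onto SH-SY5Y cells, which are then infected with LACV (MOI 0.01) and held 6 days at 37C. Percent activity is scaled between infected DMSO control and uninfected DMSO control.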
# [3] = Primary qHTS for small molecule stabilizers of the endoplasmic reticulum resident proteome: Secreted ER Calcium Modulated Protein (SERCaMP) assay (AID 1508630)
# Summary of the method: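 The SH-SY5Y reporter protocol was run at 3 concentrations up to 38.3 uM (primary) or 11 concentrations (follow-up): 16 h compound, 100 nM thapsigargin for 4 h, then extracellular luciferase luminescence.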
# [4] = A High-Content qHTS Against Drug Library for the Identification of Small Molecules that Inhibit DYT1 Early Onset Primary Dystonia-Associated Cell Pathology (AID 1645839; calls by dose curve; note: potency is the fitted concentration of half-maximal effect)
# Summary of the method: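 Cells were seeded and left for 24 h, then dosed with compound alongside tetracycline induction of mutant EGFP-TorsinA. They were incubated for 48 h, fixed in 4% paraformaldehyde, permeabilized and imaged for mislocalization (%pathology) and cell count.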
# [5] = biological target: Cytochrome P450 2D6 (Homo sapiens) (UniProt P10635); assay: Cytochrome P450 family 2 subfamily D member 6 (CYP2D6) small molecule antagonists: luciferase biochemical (cell-free) qHTS assay (AID 1645840; active = well fitted curve in the direction sought with a large enough effect in the repeat runs; an effect the other way counts as inactive or inconclusive; note: nearly all actives have a fitted effect of over 55% in size; note: potency is the fitted concentration of half-maximal effect)
# Sequence of Cytochrome P450 2D6 (Homo sapiens) (P10635 whole entry, looked up): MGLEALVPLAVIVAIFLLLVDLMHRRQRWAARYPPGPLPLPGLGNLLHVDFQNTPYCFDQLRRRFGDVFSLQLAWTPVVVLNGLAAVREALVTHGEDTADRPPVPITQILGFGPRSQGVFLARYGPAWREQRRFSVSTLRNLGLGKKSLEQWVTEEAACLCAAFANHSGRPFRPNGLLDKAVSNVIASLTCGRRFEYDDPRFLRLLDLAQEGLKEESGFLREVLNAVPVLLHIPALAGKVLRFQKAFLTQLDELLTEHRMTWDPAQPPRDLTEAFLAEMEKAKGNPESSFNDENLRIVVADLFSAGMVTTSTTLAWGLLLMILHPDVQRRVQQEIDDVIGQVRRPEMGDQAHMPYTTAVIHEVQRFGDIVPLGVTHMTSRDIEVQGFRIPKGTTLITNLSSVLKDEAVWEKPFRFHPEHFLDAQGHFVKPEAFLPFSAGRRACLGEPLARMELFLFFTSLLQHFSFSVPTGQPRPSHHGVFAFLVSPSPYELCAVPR
# Summary of the method: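 P450-Glo CYP2D6 system: proluciferin substrate converted by enzyme to luciferin, read by luminescence proportional to activity. Enzyme-substrate mix with compound 10 min at room temperature, then NADPH regeneration 1 h before detection reagent.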
# [6] = biological target: Cytochrome P450 2C9 (Homo sapiens) (UniProt P11712); assay: Cytochrome P450 family 2 subfamily C member 9 (CYP2C9) small molecule antagonists: luciferase biochemical (cell-free) qHTS assay (AID 1645842; active = well fitted curve in the direction sought with a large enough effect in the repeat runs; an effect the other way counts as inactive or inconclusive; note: nearly all actives have a fitted effect of over 55% in size; note: potency is the fitted concentration of half-maximal effect)
# Sequence of Cytochrome P450 2C9 (Homo sapiens) (P11712 whole entry, looked up): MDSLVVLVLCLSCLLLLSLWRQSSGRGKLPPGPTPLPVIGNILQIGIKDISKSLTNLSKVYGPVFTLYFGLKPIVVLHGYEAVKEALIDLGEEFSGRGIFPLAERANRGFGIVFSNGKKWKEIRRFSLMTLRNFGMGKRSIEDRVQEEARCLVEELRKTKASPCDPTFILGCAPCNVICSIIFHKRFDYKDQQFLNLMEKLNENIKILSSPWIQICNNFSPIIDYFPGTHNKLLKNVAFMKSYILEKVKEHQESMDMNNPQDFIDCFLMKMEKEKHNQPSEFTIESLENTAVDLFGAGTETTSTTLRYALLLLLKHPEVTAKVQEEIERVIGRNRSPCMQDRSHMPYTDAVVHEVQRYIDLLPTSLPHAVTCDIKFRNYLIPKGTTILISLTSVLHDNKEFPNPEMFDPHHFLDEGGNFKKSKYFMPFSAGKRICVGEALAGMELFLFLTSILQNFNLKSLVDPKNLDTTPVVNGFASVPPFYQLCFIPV
# Summary of the method: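 P450-Glo CYP2C9 system: proluciferin substrate with enzyme in mix containing 0.4% BSA, 10 min at room temperature, then NADPH regeneration solution added and incubated 1 h at 37C. Detection reagent stopped reaction; luminescence read after 20 min as RLU.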
# [7] = Primary qHTS for inhibitors of nuclear receptor binding SET domain protein 2 (NSD2) in an isogenic RCH-ACV NSD2 p.E1099K mutant (9B) (AID 1645876); note: nearly all actives have a fitted effect of over 70% in size; note: potency is the fitted concentration of half-maximal effect
# [8] = Primary qHTS for inhibitors of nuclear receptor binding SET domain protein 2 (NSD2) in an RCH-ACV wild type WT cells (2C) (AID 1645877); note: nearly all actives have a fitted effect of over 70% in size; note: potency is the fitted concentration of half-maximal effect
# [9] = biological target: Cytochrome P450 3A4 (Homo sapiens) (UniProt P08684); assay: Cytochrome P450 family 3 subfamily A member 4 (CYP3A4) small molecule antagonists: luciferase qHTS assay (AID 1645841; active = well fitted curve in the direction sought with a large enough effect in the repeat runs; an effect the other way counts as inactive or inconclusive; note: nearly all actives have a fitted effect of over 45% in size)
# Sequence of Cytochrome P450 3A4 (Homo sapiens) (P08684 whole entry, looked up): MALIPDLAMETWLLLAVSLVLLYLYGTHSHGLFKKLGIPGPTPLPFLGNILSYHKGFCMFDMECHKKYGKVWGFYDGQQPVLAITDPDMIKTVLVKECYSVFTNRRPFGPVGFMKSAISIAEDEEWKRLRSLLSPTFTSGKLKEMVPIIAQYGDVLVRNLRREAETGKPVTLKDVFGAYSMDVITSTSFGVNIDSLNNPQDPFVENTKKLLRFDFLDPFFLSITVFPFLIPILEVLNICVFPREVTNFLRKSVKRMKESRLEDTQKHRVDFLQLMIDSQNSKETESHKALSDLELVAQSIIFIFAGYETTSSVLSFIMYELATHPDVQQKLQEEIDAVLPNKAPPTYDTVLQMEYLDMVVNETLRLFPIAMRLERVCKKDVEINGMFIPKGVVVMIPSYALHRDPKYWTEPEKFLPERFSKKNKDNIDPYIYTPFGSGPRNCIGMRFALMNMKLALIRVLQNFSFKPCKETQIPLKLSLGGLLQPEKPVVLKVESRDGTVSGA
# Summary of the method: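 P450-Glo CYP3A4 enzyme with proluciferin substrate preincubated 10 min with compound at room temperature, then NADPH regeneration 1 h. Luciferin detection reagent added for 20 min; luminescence recorded. Ketoconazole positive control.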
# [10] = biological target: Calcium and integrin-binding protein 1 (Homo sapiens) (UniProt Q99828); assay: Primary qHTS for Identification of Calcium Integrin Binding Protein 1 (CIB1) Competitor (AID 1508620);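 note: GST tagged CIB1 binding a fluorescein labelled alphaIIb integrin peptide tracer; top concentration of the series differs between compounds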
# Sequence of Calcium and integrin-binding protein 1 (Homo sapiens) (Q99828 whole entry, looked up): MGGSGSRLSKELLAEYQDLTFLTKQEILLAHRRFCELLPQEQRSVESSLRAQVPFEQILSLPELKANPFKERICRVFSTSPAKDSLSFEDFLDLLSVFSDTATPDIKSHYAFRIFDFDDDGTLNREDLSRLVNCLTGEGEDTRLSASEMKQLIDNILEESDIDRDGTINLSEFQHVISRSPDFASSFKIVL
# Summary of the method: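 Fluorescence polarization competition: GST-tagged CIB1 (1 uM final) preincubated with compound 15 min at room temperature, then FITC-labelled alphaIIb peptide (100 nM final) added. After 15 min at room temperature, polarization read at Ex 480/Em 540.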
# [11] = Validation qHTS assay for inhibitors of Activation Induced Cytidine Deaminase (AID): UDG Counterscreen signal (AID 1347427)
# Summary of the method: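 Fluorescence at 560 nm excitation, 665 nm emission reports UDG signal after 250 mM NaOH (2x) addition and 30 min. Enzymes (AID 1 uM, UDG 2 U/mL, at 4/3x) preincubated 10 min with compound, then 4 h with 4x 250 nM DJC20/DJC23 substrate at room temperature.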
# [12] = biological target: Single-stranded DNA cytosine deaminase (Homo sapiens) (UniProt Q9GZX7); assay: Validation qHTS assay for inhibitors of Activation Induced Cytidine Deaminase (AID): AID signal (AID 1347429)
# Sequence of Single-stranded DNA cytosine deaminase (Homo sapiens) (Q9GZX7 whole entry, looked up): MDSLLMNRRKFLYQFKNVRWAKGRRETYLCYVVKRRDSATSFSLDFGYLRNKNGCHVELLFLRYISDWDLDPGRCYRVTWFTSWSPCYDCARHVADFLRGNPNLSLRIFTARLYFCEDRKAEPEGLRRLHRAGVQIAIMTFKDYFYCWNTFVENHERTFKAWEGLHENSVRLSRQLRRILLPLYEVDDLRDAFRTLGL
# Summary of the method: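 AID+UDG coupled FRET deamination; cpds up to 114 uM final; DJC20/DJC23 substrate, 4 hr RT; NaOH stop, 30 min RT; read Ex 540/Em 590.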
# [13] = biological target: Calcium and integrin-binding protein 1 (Homo sapiens) (UniProt Q99828); assay: Validation qHTS for Identification of Calcium Integrin Binding protein 1 (CIB1) Competitor (AID 1508618)
# Summary of the method: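 CIB1-GST (1 uM final) incubated 15 min at room temperature with compounds (up to 114 uM), then FITC-labelled alphaIIb peptide (100 nM) added. FP read (Ex 480/Em 540) after 15 min, pH 7.4 buffer containing 5 mM CaCl2.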
# [14] = biological target: Papain (Carica papaya) (UniProt P00784); assay: Primary qHTS assay for inhibitors of the protease papain (AID 1645873);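 note: papain turnover of Z-FR-AMC read as the AMC fluorescence gain over 10 min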; note: potency is the fitted concentration of half-maximal effect
# Sequence of Papain (Carica papaya) (P00784 whole entry, looked up): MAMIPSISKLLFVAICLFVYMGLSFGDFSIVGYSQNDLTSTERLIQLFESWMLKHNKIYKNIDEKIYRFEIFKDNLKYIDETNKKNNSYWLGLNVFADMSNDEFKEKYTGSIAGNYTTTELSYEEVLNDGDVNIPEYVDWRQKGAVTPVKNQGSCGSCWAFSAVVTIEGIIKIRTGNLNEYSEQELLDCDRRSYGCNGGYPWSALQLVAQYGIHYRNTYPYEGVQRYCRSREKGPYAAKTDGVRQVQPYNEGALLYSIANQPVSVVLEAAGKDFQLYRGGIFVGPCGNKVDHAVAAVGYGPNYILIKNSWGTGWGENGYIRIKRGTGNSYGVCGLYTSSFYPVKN
structure (smiles),measurement,setting,value
CN1CCN(c2c(F)cc3c(=O)c(C(=O)O)cn(CCF)c3c2F)CC1,outcome,[1],inactive
same,Potency,[2],inactive
same,Potency,[3],inactive
same,Potency,[4],inactive
same,Potency,[5],inactive
same,Potency,[6],inactive
same,Potency,[7],inactive
O=C(N[C@H](CO)[C@H](O)c1ccc([N+](=O)[O-])cc1)C(Cl)Cl,outcome,[1],inactive
same,Potency,[2],inactive
same,Potency,[3],inactive
Cc1cccc(Nc2ccncc2S(=O)(=O)NC(=O)NC(C)C)c1,outcome,[1],inactive
same,Potency,[2],inactive
same,Potency,[3],inactive
same,Potency,[4],inactive
same,Potency,[5],inactive
same,Potency,[7],inactive
same,Potency,[8],inactive
NCCCC(O)(P(=O)(O)O)P(=O)(O)O,outcome,[1],inactive
same,Potency,[2],inactive
same,Potency,[4],inactive
CNC1CCCN(c2c(F)cc3c(=O)c(C(=O)O)cn(C4CC4)c3c2OC)C1 (stereo not given),outcome,[1],inactive
same,Potency,[2],inactive
same,Potency,[3],inactive
same,Potency,[4],inactive
same,Potency,[5],inactive
same,outcome,[9],inactive
same,Potency,[6],inactive
same,Potency,[7],inactive
same,Potency,[8],inactive
CC1(C)[C@H](C(=O)O)N2C(=O)C[C@H]2S1(=O)=O,outcome,[1],inactive
same,Potency,[2],inactive
same,Potency,[4],inactive
same,Potency,[5],inactive
same,Potency,[6],inactive
same,Potency,[7],inactive
same,Potency,[8],inactive
CCn1cc(C(=O)O)c(=O)c2cc(F)c(N3CCNCC3)cc21,outcome,[1],inactive
same,Potency,[2],inactive
same,Potency,[4],inactive
same,Potency,[5],inactive
same,Potency,[6],inactive
same,Potency,[7],inactive
same,Potency,[8],inactive
NC1(c2ccc(-c3nc4ccn5c(=O)[nH]nc5c4cc3-c3ccccc3)cc2)CCC1,outcome,[1],inactive
same,Potency,[2],inactive
same,outcome,[10],inactive
same,Potency,[6],inactive
same,Potency,[7],21.1 nM (active) and 64.9 nM (active) and 166 nM (active)
same,Potency,[8],21.1 nM (active) and 81.7 nM (active) and 332 nM (active)
COc1ncnc(NS(=O)(=O)c2ccc(N)cc2)c1OC,outcome,[1],inactive
same,Potency,[2],inactive
same,Potency,[3],inactive
same,Potency,[4],inactive
same,Potency,[5],inactive
same,Potency,[6],inactive
same,Potency,[7],inactive
same,Potency,[8],inactive
C[C@@H]1CN(c2c(F)c(N)c3c(=O)c(C(=O)O)cn(C4CC4)c3c2F)C[C@H](C)N1,outcome,[1],inactive
same,Potency,[2],inactive
same,Potency,[3],inactive
same,Potency,[4],inactive
same,Potency,[5],inactive
same,Potency,[6],inactive
same,Potency,[7],inactive
same,Potency,[8],inactive
CC[C@H](NC(C)C)[C@H](O)c1ccc(O)c2[nH]c(=O)ccc12,outcome,[1],inactive
same,Potency,[2],inactive
same,Potency,[4],inactive
same,Potency,[6],inactive
same,Potency,[7],inactive
same,Potency,[8],inactive
CCCCc1oc2ccc(NS(C)(=O)=O)cc2c1C(=O)c1ccc(OCCCN(CCCC)CCCC)cc1,outcome,[1],inactive
same,Potency,[2],inactive
same,Potency,[3],inactive
same,Potency,[4],5.01 µM (active)
same,Potency,[5],2.75 µM (active) and 3.38 µM (active)
same,Potency,[6],12.3 µM (active) and 12 µM (active)
same,Potency,[7],2.99 µM (active) and 11.5 µM (active) and 5.9 µM (active)
same,Potency,[8],2.99 µM (active) and 9.16 µM (active) and 6.61 µM (active)
CC(C)OC(=O)OCOP(=O)(CO[C@H](C)Cn1cnc2c(N)ncnc21)OCOC(=O)OC(C)C,outcome,[1],inactive
same,Potency,[2],inactive
same,Potency,[4],inactive
same,Potency,[5],inactive
same,Potency,[6],inactive
same,Potency,[7],inactive
same,Potency,[8],inactive
CNS(=O)(=O)Cc1ccc2[nH]cc(CCN(C)C)c2c1,outcome,[1],inactive
same,Potency,[2],inactive
same,Potency,[4],inactive
same,Potency,[5],inactive
same,Potency,[6],inactive
same,Potency,[7],inactive
same,Potency,[8],inactive
O=c1oc2c(O)c(O)cc3c(=O)oc4c(O)c(O)cc1c4c23,outcome,[1],inactive
same,Potency,[2],inactive
same,Potency,[3],inactive
same,Potency,[4],inactive
same,Potency,[5],inactive
same,Potency,[6],inactive
same,Potency,[8],inactive
CCCc1nc(C)c2c(=O)[nH]c(-c3cc(S(=O)(=O)N4CCN(CC)CC4)ccc3OCC)nn12,outcome,[1],inactive
same,Potency,[2],inactive
same,Potency,[3],inactive
same,Potency,[4],inactive
same,Potency,[5],inactive
same,Potency,[7],inactive
same,Potency,[8],inactive
Cc1ccnc2c1NC(=O)c1cccnc1N2C1CC1,outcome,[1],inactive
same,Potency,[2],inactive
same,Potency,[3],inactive
same,Potency,[4],inactive
same,Potency,[5],inactive
same,Potency,[6],inactive
O=C(O)c1cn(C2CC2)c2cc(N3CCNCC3)c(F)cc2c1=O,outcome,[1],inactive
same,Potency,[2],inactive
same,Potency,[4],inactive
CNNCc1ccc(C(=O)NC(C)C)cc1,outcome,[1],inactive
same,Potency,[2],inactive
same,Potency,[3],inactive
same,Potency,[4],inactive
same,Potency,[5],inactive
same,Potency,[6],inactive
same,Potency,[7],inactive
same,Potency,[8],inactive
CC(C)C[C@H](NC(=O)[C@H](CCc1ccccc1)NC(=O)CN1CCOCC1)C(=O)N[C@@H](Cc1ccccc1)C(=O)N[C@@H](CC(C)C)C(=O)[C@@]1(C)CO1,outcome,[1],inactive
same,Potency,[2],0.355 µM (active)
same,Potency,[3],inactive
same,Potency,[4],inactive
same,Potency,[5],inactive
same,Potency,[6],inactive
same,Potency,[7],7.5 nM (active) and 10.5 nM (active)
same,Potency,[8],6 nM (active) and 5.3 nM (active)
NC(=O)c1cccnc1,outcome,[1],inactive
same,Potency,[2],inactive
same,Potency,[3],inactive
same,Potency,[4],inactive
same,Potency,[5],inactive
same,Potency,[6],inactive
same,Potency,[7],inactive
same,Potency,[8],inactive
CCOC(=O)[C@H](CCc1ccccc1)N[C@H]1CS[C@H](c2cccs2)CN(CC(=O)O)C1=O,outcome,[1],inactive
same,Potency,[2],inactive
same,Potency,[3],inactive
same,Potency,[4],inactive
same,Potency,[5],inactive
same,Potency,[6],inactive
same,Potency,[7],inactive
same,Potency,[8],inactive
OC(Cn1cncn1)(Cn1cncn1)c1ccc(F)cc1F,outcome,[1],inactive
same,Potency,[2],inactive
same,Potency,[4],inactive
same,Potency,[7],inactive
same,Potency,[8],inactive
CC1=C(C(=O)O)N2C(=O)[C@@H](NC(=O)C(N)c3ccccc3)[C@H]2SC1 (stereo not given in full),outcome,[11],inactive
same,outcome,[12],inactive
same,Potency,[2],inactive
same,outcome,[13],inactive
same,outcome,[10],inactive
same,Potency,[3],inactive
same,Potency,[14],inactive
NC(=O)c1cccc(N)c1,outcome,[11],inactive
same,outcome,[12],inactive
same,Potency,[2],inactive
same,outcome,[13],inactive
same,outcome,[10],inactive
same,Potency,[7],inactive
same,Potency,[8],inactive
COc1cc2c(Nc3ccc(Br)cc3F)ncnc2cc1OCC1CCN(C)CC1,outcome,[1],inactive
same,outcome,[10],inactive
same,Potency,[3],inactive
same,Potency,[4],inactive
same,Potency,[5],inactive
same,Potency,[6],inactive
same,Potency,[7],inactive and 3.65 µM (active) and 13.2 µM (active)
same,Potency,[8],5.15 µM (active) and 16.6 µM (active)
COc1ccc2c(c1)c(CC(=O)OCC(=O)O)c(C)n2C(=O)c1ccc(Cl)cc1,Potency,[2],inactive
same,outcome,[10],inactive
same,Potency,[3],inactive
same,Potency,[4],inactive
same,Potency,[5],inactive
same,Potency,[6],inactive
Clc1ccccc1CN1CCc2sccc2C1,outcome,[1],inactive
same,Potency,[3],inactive
same,Potency,[4],inactive
CC(C)NCC(O)c1ccc(NS(C)(=O)=O)cc1 (stereo not given),outcome,[11],inactive
same,outcome,[12],inactive
same,Potency,[2],inactive
same,outcome,[13],inactive
same,outcome,[10],inactive
same,Potency,[3],inactive
same,Potency,[14],inactive
same,Potency,[7],inactive
same,Potency,[8],inactive
Nc1nc(N)c2nc(CNc3ccc(C(=O)NC(CCC(=O)O)C(=O)O)cc3)cnc2n1 (stereo not given),outcome,[11],inactive
same,outcome,[12],inactive
same,Potency,[2],inactive
same,outcome,[10],inactive
same,Potency,[14],3.55 µM (active)
CC(=O)Oc1ccccc1C(=O)Nc1ncc([N+](=O)[O-])s1,Potency,[2],inactive
same,outcome,[10],inactive
same,Potency,[3],inactive
same,Potency,[5],8.71 µM (active)
same,Potency,[6],2.75 µM (active)
same,Potency,[7],inactive
same,Potency,[8],inactive
